An excerpt weighted towards active compounds, which were near 2.5% of everything screened.
Cruzain inh noDet: qHTS Assay for Promiscuous and Specific Inhibitors of Cruzain (without detergent); Cruzipain (Trypanosoma cruzi), P25779; purified cruzain, Z-FR-AMC fluorescence, no detergent; Potency, µM, without a hit: max response, negative = inhibition, most hits filed as inhibitors; 200,000 tested, 2.3% active;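 note: plate controls were enzyme without inhibitor for no effect and buffer without enzyme for full effect; nearly all actives have a fitted effect of over 40% in size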
Target sequence (P25779 123-467 limits assumed): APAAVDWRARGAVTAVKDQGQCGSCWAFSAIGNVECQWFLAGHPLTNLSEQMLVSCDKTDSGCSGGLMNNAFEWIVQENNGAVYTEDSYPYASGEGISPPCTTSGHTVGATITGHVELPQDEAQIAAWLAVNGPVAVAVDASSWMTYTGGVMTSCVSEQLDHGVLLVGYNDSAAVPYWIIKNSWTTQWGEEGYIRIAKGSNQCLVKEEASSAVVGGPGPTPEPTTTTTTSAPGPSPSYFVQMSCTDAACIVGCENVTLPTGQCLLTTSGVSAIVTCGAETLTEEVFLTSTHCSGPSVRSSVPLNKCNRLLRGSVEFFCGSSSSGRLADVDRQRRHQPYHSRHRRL
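Detergent-free condition (0.00005% Triton X-100) in acetate buffer pH 5.5 with DTT. 1.5 nM enzyme and compound were pre-mixed 15 min, then 2 uM Z-FR-AMC substrate added; reaction progress from fluorescence change between first and third reads (60 s).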
Cruzain Triton: qHTS Assay for Promiscuous and Specific Inhibitors of Cruzain (with detergent). Cruzipain (Trypanosoma cruzi), P25779. purified cruzain, Z-FR-AMC fluorescence, 0.01% Triton. Potency, µM, for the others: max response, negative = inhibition, usual class: inhibitors. 200,000 tested, 0.43% active. AID 1478, 2009;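 note: plate controls were neutral wells for no effect and buffer without enzyme for full effect; nearly all actives have a fitted effect of over 40% in size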
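Purified cruzain (1.5 nM final) was preincubated with compounds for 15 min at room temperature in 100 mM sodium acetate pH 5.5, 5 mM DTT, 0.01% Triton X-100. Reaction started with 2 uM Z-FR-AMC; AMC fluorescence change over 60 s gave activity.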
An asterisk follows results filed as active. Calls come from the whole dose curve; as a rule, active = well fitted curve in the direction sought with a large enough effect; inconclusive = small, poorly fitted or top-dose-only effect, or another doubt; inactive = no such curve, though single readings can be large; an effect the other way counts as inactive or inconclusive. Potency is the fitted concentration of half-maximal effect.

Cn1cc(/C=C2/SC(=O)N(c3ccccc3)C2=O)c2ccccc21 was read as Cruzain inh noDet inconclusive and Cruzain Triton 1%.
For Cc1cc(C(=O)COC(=O)CNC(=O)c2ccc(Cl)c(Cl)c2)c(C)n1Cc1ccco1 the results were Cruzain inh noDet -12% and Cruzain Triton 10µM*.
COc1ccc(-c2nc(-c3ccccc3)nc(Cl)c2C#N)cc1 was read as Cruzain inh noDet 0% and Cruzain Triton 6%.
For O=C(CSc1nc2c([nH]c3ccccc32)c(=O)n1-c1ccccc1)NCc1ccc(F)cc1 the results were Cruzain inh noDet -5% and Cruzain Triton -2%.
For CCOc1cc(/C=N/NC(N)=O)cc(Br)c1OCc1ccccc1 the results were Cruzain inh noDet -3% and Cruzain Triton 4%.
`Cc1cc([N+](=O)[O-])cc(C)c1OCC(=O)N/N=C/c1ccc(OC(=O)c2ccccc2Br)cc1` gave Cruzain inh noDet 10µM* and Cruzain Triton -4%.
Cc1ccc2c(c1)c1nnc(SCC(=O)N3CCN(c4ccc(F)cc4)CC3)nc1n2CC(=O)O was read as Cruzain inh noDet 7% and Cruzain Triton 28µM*.
c1ccc(Oc2nc(NC3CCCCC3)c3[nH]cnc3n2)cc1 was read as Cruzain inh noDet 2% and Cruzain Triton 0%.
For c1ccc(-c2csc(Nc3ccc4c(c3)OCCO4)n2)cc1 the results were Cruzain inh noDet inconclusive and Cruzain Triton -2%.
`CCc1nc2nc(C)cc(Nc3ccc(OC)cc3)n2n1` gave Cruzain inh noDet -2% and Cruzain Triton 0%.
Screening COc1ccc(S(=O)(=O)N(CC(=O)Nc2ccc(C)cc2)c2ccc(C)cc2)cc1OC returned Cruzain inh noDet -3% and Cruzain Triton 1%.
`Cc1ccc(Nc2nc3ccc(C)cc3nc2-n2nc(C)cc2C)c(C)c1` gave Cruzain inh noDet -10% and Cruzain Triton -2%.
`Oc1ccc(Br)cc1-c1cc(-c2ccccc2F)[nH]n1` gave Cruzain inh noDet 20µM* and Cruzain Triton 0%.
Screening O=C(Nc1ccc2c(c1)OCCO2)c1c(F)cccc1F returned Cruzain inh noDet -13% and Cruzain Triton -1%.
For COCCNC(=O)Nc1ccc2nc(-c3cccs3)c(-c3cccs3)nc2c1 the results were Cruzain inh noDet inconclusive and Cruzain Triton -10%.
For COc1cc(NC(=O)COC(=O)CNC(=O)c2ccc(Cl)cc2)c(C)cc1[N+](=O)[O-] the results were Cruzain inh noDet 10µM* and Cruzain Triton 13µM*.
For CN(Cc1ccco1)c1ncncc1-c1cccc(NS(C)(=O)=O)c1 the results were Cruzain inh noDet 16% and Cruzain Triton 5%.
For CC1CCCC(NC(=O)Cc2ccc(Br)cc2)C1C (stereo not drawn) the results were Cruzain inh noDet inconclusive and Cruzain Triton 25µM*.
NC1=NC2(CCCCC2)N=C(Nc2ccc(Br)cc2)N1 was read as Cruzain inh noDet 20µM* and Cruzain Triton 28µM*.
Screening COc1ccc(CCNC(=O)c2c(C)nn(-c3ccc(F)cc3)c2-n2cccc2)c(OC)c1OC returned Cruzain inh noDet inconclusive and Cruzain Triton -7%.
COc1ccc(OC)c(-c2csc(NC(=O)C3c4ccccc4Oc4ccccc43)n2)c1 was read as Cruzain inh noDet 20µM* and Cruzain Triton 1%.
For CCOc1ccc(NC(=O)N2CC3CCCN3c3ccccc32)cc1 (stereo not drawn) the results were Cruzain inh noDet -17% and Cruzain Triton -13%.
`CCc1ccc2nc(N3C(=O)C(O)=C(C(=O)c4ccco4)C3c3cccs3)sc2c1` (stereo not drawn) gave Cruzain inh noDet inconclusive and Cruzain Triton 25µM*.
For COc1ccc(CCC(=O)N2CCc3c([nH]c4ccccc34)C2c2ccc(F)cc2)cc1 (stereo not drawn) the results were Cruzain inh noDet inconclusive and Cruzain Triton 0%.
Screening O=C(NCc1c(-n2cccc2)sc2c1CCCC2)Nc1cccc(C(F)(F)F)c1 returned Cruzain inh noDet 4% and Cruzain Triton -3%.
For CCc1ccc2oc(-c3cc(NC(=O)c4cc([N+](=O)[O-])ccc4N4CCOCC4)ccc3Cl)nc2c1 the results were Cruzain inh noDet inconclusive and Cruzain Triton -1%.
`COc1ccc2nc(/C(C#N)=C\c3ccc(Oc4ccc([N+](=O)[O-])cn4)cc3)[nH]c2c1` gave Cruzain inh noDet 25µM* and Cruzain Triton -6%.
Oc1ccc(Cl)cc1-c1cc(-c2ccccc2)n[nH]1 was read as Cruzain inh noDet -10% and Cruzain Triton -13%.
`CCCN(CCC)CCCNC(=O)Cn1ncn2c(cc3sc(CC)cc32)c1=O` gave Cruzain inh noDet -14% and Cruzain Triton -5%.
For CC(C)N(Cc1ccccc1)C(=O)CN1C(=O)CSc2ccc(S(=O)(=O)N3CCCC3)cc21 the results were Cruzain inh noDet 3% and Cruzain Triton 1%.
`COc1cc(OC)c2c(-c3cccc(/C=C/c4ccc(F)cc4)c3)cc(=O)oc2c1` gave Cruzain inh noDet 10µM* and Cruzain Triton 3%.
`CCCc1ccc(Oc2coc3cc(OCC(=O)Nc4ccccc4C)ccc3c2=O)cc1` gave Cruzain inh noDet 6% and Cruzain Triton -4%.
For COC(=O)[C@@H](NC(=O)NC(C)CCc1ccccc1)C(C)C (stereo partly drawn) the results were Cruzain inh noDet 12% and Cruzain Triton 5%.
`CC(C)=CCc1c2c(c3occ(-c4ccc(O)cc4)c(=O)c3c1O)C=CC(C)(C)O2` gave Cruzain inh noDet inconclusive and Cruzain Triton -9%.
`CCOc1ccc2ncc3c(-c4cccc(OC)c4)nn(-c4ccccc4)c3c2c1` gave Cruzain inh noDet -3% and Cruzain Triton 5%.
COc1ccc2c(c1)c(=O)c(S(=O)(=O)c1ccc(Cl)cc1)cn2Cc1cc(C)ccc1C was read as Cruzain inh noDet 10µM* and Cruzain Triton -4%.
For O=C(NCCSc1c(-c2ccc(Cl)cc2)[nH]c2ccccc12)c1ccc(S(=O)(=O)N2CCOCC2)cc1 the results were Cruzain inh noDet inconclusive and Cruzain Triton -1%.
COc1ccc(C2CC(c3ccccc3OC(C)=O)=NN2C(=O)/C=C/c2ccccc2)cc1 (stereo not drawn) was read as Cruzain inh noDet -20% and Cruzain Triton -6%.
For Cc1cc(C)n(C(C[N+](=O)[O-])c2ccc(Cl)cc2)n1 (stereo not drawn) the results were Cruzain inh noDet 20µM* and Cruzain Triton -5%.
Screening COc1cccc(/C=C/c2nc(C#N)c(N3CCCCCC3)o2)c1 returned Cruzain inh noDet 29% and Cruzain Triton -8%.
CCC1=C2CC[C@H]3C(=O)NC(=O)[C@H]3[C@H]2[C@@]2(Cc3ccccc3)C(=NCc3ccccc3)OC(=O)N2C1=O was read as Cruzain inh noDet 4% and Cruzain Triton 2%.
`Cc1ccc(C)c2sc(NC(=O)c3nc4ccccc4s3)nc12` gave Cruzain inh noDet 10µM* and Cruzain Triton -1%.
Screening COc1cc(NC(=O)c2cccs2)c(C(=O)OCC(=O)c2cc(C)n(-c3ccccc3)c2C)cc1OC returned Cruzain inh noDet 3.2µM* and Cruzain Triton -11%.
`CCCCOCCCNc1ncnc2c1[nH]c1ccccc12` gave Cruzain inh noDet -29% and Cruzain Triton inconclusive.

Compound activity: PubChem, National Center for Advancing Translational Sciences (NCATS)
